Consider 3 compounds from PubChem BioAssay (EPA / NIEHS).

Active and inactive are the calls of the source. How the source made its calls: active means hit-call score of the fitted dose curve at least 0.9, where 1 is the maximum; inactive means score below 0.9.

Read-out in experiment [1]: C-C motif chemokine 2 (Homo sapiens) (UniProt P13500)
Description: BSK_KF3CT_MCP1: BioMAP Diversity Plus: KF3CT Assay for Monocyte Chemoattractant Protein 1 (MCP1/CCL2) Biomarker Activity (AID 2283073). The following applies: primary human keratinocytes with fibroblasts; actives raise or lower the signal. The gist of the method:
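Human keratinocyte plus foreskin fibroblast primary co-culture exposed to chemical for 24 h. MCP-1 levels measured by ELISA. Bidirectional curve fitting relative to DMSO negative control as baseline.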

Read-out in experiment [2]: Matrix Metallopeptidase 9 (MMP9), MMP9 (gene 4318)
Description: BSK_KF3CT_MMP9: BioMAP Diversity Plus: KF3CT Assay for Matrix Metallopeptidase 9 (MMP9) Biomarker Activity (AID 2283074).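 On AC50: MMP9 protein level quantified by ELISA in the co-culture.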 The settings on record: primary human keratinocytes with fibroblasts; actives raise or lower the signal. The gist of the method: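 Values come from bidirectional fitting relative to DMSO of MMP-9 levels, which were measured by ELISA. Measurements were taken 24 h after chemical dosing of a keratinocyte and foreskin fibroblast co-culture.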

Read-out in experiment [3]: urokinase plasminogen activator (uPA), PLAU (gene 5328)
Description: BSK_KF3CT_uPA: BioMAP Diversity Plus: KF3CT Assay for urokinase plasminogen activator (uPA) Biomarker Activity (AID 2283075). The settings on record: primary human keratinocytes with fibroblasts; actives raise or lower the signal. The gist of the method: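 Values derive from bidirectional fitting against DMSO controls. Keratinocyte/foreskin fibroblast co-cultures received chemical; 24 h later uPA was detected by ELISA, with SRB total-protein staining in parallel wells for overt cytotoxicity.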

Read-out in experiment [4]: E-selectin (Homo sapiens) (UniProt P16581)
As to the kind of experiment: BSK_LPS_Eselectin: BioMAP Diversity Plus: LPS Assay for Eselectin Biomarker Activity (AID 2283077). The settings on record: primary human HUVEC with PBMC; actives raise or lower the signal. The gist of the method:
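Human umbilical vein endothelial cells co-cultured with peripheral blood mononuclear cells under LPS stimulation; E-selectin measured by ELISA 24 h after chemical dosing. Activity fitted bidirectionally against DMSO as negative control and baseline.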

Read-out in experiment [5]: Interleukin-8 (IL8), CXCL8 (gene 3576)
Description: BSK_LPS_IL8: BioMAP Diversity Plus: LPS Assay for Interleukin-8 (IL8) Biomarker Activity (AID 2283078). The following applies: primary human HUVEC with PBMC; actives raise or lower the signal. The gist of the method:
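Human umbilical vein endothelial cells co-cultured with PBMC were stimulated with LPS; IL-8 levels were measured by ELISA 24 h after chemical dosing. Activity was fitted bidirectionally against DMSO as negative control and baseline.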

A short description of experiment [6]: BSK_LPS_SRB: Viability Assessment in the BioMAP Diversity Plus: LPS Assay (AID 2283079).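 Further: total protein by sulforhodamine B absorbance as a cytotoxicity measure; measured one day after compound addition; fitted in both directions against DMSO so loss or gain of signal counts.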 The settings on record: primary human HUVEC with PBMC. The gist of the method:
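Human umbilical vein endothelial cells co-cultured with PBMC (LPS system) were dosed for 24 h. Total protein was stained with 0.1% sulforhodamine B after 10% TCA fixation, read at 560 nm, and fitted bidirectionally against DMSO baseline.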

Read-out in experiment [7]: Interleukin-1 alpha (IL1a), IL1A (gene 3552)
As to the kind of experiment: BSK_LPS_IL1a: BioMAP Diversity Plus: LPS Assay for Interleukin-1 alpha (IL1a) Biomarker Activity (AID 2283080). The following applies: primary human HUVEC with PBMC; actives raise or lower the signal. Put shortly:
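Human umbilical vein endothelial cells co-cultured with peripheral blood mononuclear cells were LPS-stimulated and exposed to test chemicals for 24 h. IL-1 alpha was quantified by ELISA, with bidirectional curve fitting against DMSO as the negative control and baseline.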

Read-out in experiment [8]: Monocyte Chemoattractant Protein-1 (MCP1), CCL2 (gene 6347)
Description: BSK_LPS_MCP1: BioMAP Diversity Plus: LPS Assay for Monocyte Chemoattractant Protein-1 (MCP1) Biomarker Activity (AID 2283081).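 On AC50: co-culture stimulated with LPS; secreted MCP-1 protein quantified by ELISA in culture supernatant.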 The settings on record: primary human HUVEC with PBMC; actives raise or lower the signal. Put shortly: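 HUVEC plus PBMC co-culture (human primary cells, LPS system) exposed to test chemical for 24 h; MCP-1 measured by ELISA. Bidirectional curve fitting against DMSO baseline; parallel SRB total-protein staining flags overt cytotoxicity.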

A short description of experiment [9]: BSK_LPS_PGE2: BioMAP Diversity Plus: LPS Assay for Prostaglandin E2 (PGE2) Biomarker Activity (AID 2283082).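 On AC50: secreted prostaglandin E2 measured by ELISA in LPS-stimulated co-culture.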 The settings on record: primary human HUVEC with PBMC; actives raise or lower the signal. Put shortly:
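PGE2 release measured by ELISA in an LPS-activated co-culture of human umbilical vein endothelial cells and peripheral blood mononuclear cells, read at 24 h post-dosing. DMSO served as baseline for bidirectional curve fitting.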

Read-out in experiment [10]: Macrophage colony-stimulating factor (MCSF), CSF1 (gene 1435)
Description: BSK_LPS_MCSF: BioMAP Diversity Plus: LPS Assay for Macrophage colony-stimulating factor (MCSF) Biomarker Activity (AID 2283083). The settings on record: primary human HUVEC with PBMC; actives raise or lower the signal. Put shortly: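 Human umbilical vein endothelial cells co-cultured with peripheral blood mononuclear cells were exposed to compound for 24 h. M-CSF levels were measured by ELISA, and bidirectional curve fitting used DMSO as the negative control and baseline.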

Read-out in experiment [11]: Tissue Factor, F3 (gene 2152)
As to the kind of experiment: BSK_LPS_TissueFactor: BioMAP Diversity Plus: LPS Assay for Tissue Factor Biomarker Activity (AID 2283084). The settings on record: primary human HUVEC with PBMC; actives raise or lower the signal. The gist of the method:
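Human umbilical vein endothelial cells co-cultured with peripheral blood mononuclear cells were dosed and stimulated with LPS. Cell-surface CD142 was quantified by ELISA at 24 h. Activity was fitted bidirectionally against DMSO baseline.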

Read-out in experiment [12]: Tumor necrosis factor (Homo sapiens) (UniProt P01375)
Description: BSK_LPS_TNFa: BioMAP Diversity Plus: LPS Assay for Tumour Necrosis Factor alpha (TNFa) Biomarker Activity (AID 2283085).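 On AC50: TNFa protein level quantified by ELISA in the co-culture.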 The following applies: primary human HUVEC with PBMC; actives raise or lower the signal. Put shortly:
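TNFa was quantified by ELISA in LPS-activated co-cultures of human endothelial cells and PBMC, 24 h post-dosing. Both increases and decreases versus DMSO were fitted.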

Read-out in experiment [13]: Vascular cell adhesion molecule 1 (VCAM1), VCAM1 (gene 7412)
As to the kind of experiment: BSK_LPS_VCAM1: BioMAP Diversity Plus: LPS Assay for Vascular cell adhesion molecule 1 (VCAM1) Biomarker Activity (AID 2283086). The settings on record: primary human HUVEC with PBMC; actives raise or lower the signal. The gist of the method: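 VCAM-1 quantified by ELISA in an LPS-activated co-culture of human endothelial cells and peripheral blood mononuclear cells, read 24 h post-treatment. Fitted in both directions versus DMSO; parallel SRB staining flags overt cytotoxicity.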

Read-out in another experiment: CD38, CD38 (gene 952)
Description: BSK_SAg_CD38: BioMAP Diversity Plus: SAg Assay for CD38 Biomarker Activity (AID 2283087). The settings on record: primary human HUVEC with PBMC; actives raise or lower the signal. Put shortly: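 CD38 quantified by ELISA (fluorescence) in a superantigen-activated endothelial cell–PBMC co-culture at 24 h post-dose. Activity fitted in both directions relative to DMSO; parallel SRB and Alamar Blue cytotoxicity read-outs.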

Read-out in the next experiment: CD40, CD40 (gene 958)
Description: BSK_SAg_CD40: BioMAP Diversity Plus: SAg Assay for CD40 Biomarker Activity (AID 2283088). The following applies: primary human HUVEC with PBMC; actives raise or lower the signal. The gist of the method: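 Human umbilical vein endothelial cells co-cultured with PBMC; CD40 levels measured by ELISA with fluorescence read-out 24 h after chemical dosing. Gain or loss of signal fitted bidirectionally against DMSO baseline.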

Read-out in another experiment: CD69, CD69 (gene 969)
Description: BSK_SAg_CD69: BioMAP Diversity Plus: SAg Assay for CD69 Biomarker Activity (AID 2283089).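 On AC50: cell surface CD69 protein quantified by ELISA with fluorescence detection.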 The settings on record: primary human HUVEC with PBMC; actives raise or lower the signal. Put shortly: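 HUVEC co-cultured with PBMC were dosed with chemical, and CD69 was measured by ELISA with fluorescence read-out 24 h later. Bidirectional curve fitting used DMSO as negative control and activity baseline.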

Read-out in experiment [14]: Monocyte Chemoattractant Protein-1 (MCP1), CCL2 (gene 6347)
Description: BSK_SAg_MCP1: BioMAP Diversity Plus: SAg Assay for Monocyte Chemoattractant Protein-1 (MCP1) Biomarker Activity (AID 2283090). The settings on record: primary human HUVEC with PBMC; actives raise or lower the signal. The gist of the method:
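Values derive from bidirectional fitting of ELISA-measured MCP1 against DMSO controls. Readings were taken 24 h after dosing human vascular endothelial cells co-cultured with peripheral blood mononuclear cells under superantigen stimulation.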

Read-out in experiment [15]: E-selectin (Homo sapiens) (UniProt P16581)
As to the kind of experiment: BSK_SAg_Eselectin: BioMAP Diversity Plus: SAg Assay for Eselectin Biomarker Activity (AID 2283091). The following applies: primary human HUVEC with PBMC; actives raise or lower the signal. Put shortly: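 HUVEC co-cultured with PBMC, compound dosed then read at 24 h; E-selectin measured by ELISA. Activity fitted bidirectionally against DMSO as negative control and baseline.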

Sequence of Tumor necrosis factor (Homo sapiens) (P01375 whole entry, looked up): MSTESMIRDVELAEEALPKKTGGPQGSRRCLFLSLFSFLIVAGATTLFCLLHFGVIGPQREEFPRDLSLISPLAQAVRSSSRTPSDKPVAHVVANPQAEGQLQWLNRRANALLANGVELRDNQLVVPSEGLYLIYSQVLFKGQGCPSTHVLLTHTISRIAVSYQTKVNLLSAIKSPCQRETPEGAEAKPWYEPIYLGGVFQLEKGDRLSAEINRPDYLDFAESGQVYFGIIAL
Sequence of E-selectin (Homo sapiens) (P16581 whole entry, looked up): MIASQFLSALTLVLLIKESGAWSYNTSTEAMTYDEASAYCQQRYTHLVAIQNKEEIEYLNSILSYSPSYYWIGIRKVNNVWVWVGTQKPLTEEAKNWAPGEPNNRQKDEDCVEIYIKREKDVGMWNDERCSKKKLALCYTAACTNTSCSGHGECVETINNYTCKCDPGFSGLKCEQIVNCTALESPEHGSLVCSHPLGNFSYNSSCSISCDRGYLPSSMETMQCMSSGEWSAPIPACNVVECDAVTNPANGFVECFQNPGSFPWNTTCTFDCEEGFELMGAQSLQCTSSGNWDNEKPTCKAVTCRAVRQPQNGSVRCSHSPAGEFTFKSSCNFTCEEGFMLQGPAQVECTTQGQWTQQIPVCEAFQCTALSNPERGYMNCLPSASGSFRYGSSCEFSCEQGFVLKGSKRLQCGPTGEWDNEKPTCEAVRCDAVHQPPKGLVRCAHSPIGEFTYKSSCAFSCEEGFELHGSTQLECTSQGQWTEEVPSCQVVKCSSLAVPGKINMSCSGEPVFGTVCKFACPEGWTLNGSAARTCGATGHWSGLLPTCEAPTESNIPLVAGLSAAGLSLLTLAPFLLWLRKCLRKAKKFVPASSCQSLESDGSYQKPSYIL

Regarding `CCCCCCCCOC(=O)c1cc(O)c(O)c(O)c1`, the concentration at half-maximal activity (AC50) in [1] was 27.4 µM (active); in experiment [2], 8.92 µM (active); in experiment [3], 18.2 µM (active); in experiment [4], 36.6 µM (active); in experiment [5], 24.6 µM (active); in experiment [6], 25.6 µM (active). For the same compound, the AC50 is 20 µM (active) in [7]; 26.7 µM (active) in experiment [8]; 5.32 µM (active) in experiment [9]; 31.9 µM (active) in experiment [10]; 32.4 µM (active) in experiment [11]; 32.3 µM (active) in [12]. Besides, the AC50 was 30.6 µM (active) in [13]; 13.1 µM (active) with CD38, CD38 (gene 952); 14.8 µM (active) in the experiment with CD40, CD40 (gene 958); 16.6 µM (active) in the experiment with CD69, CD69 (gene 969); 20 µM (active) in experiment [14]; 16 µM (active) in experiment [15].
`CN1C(=O)CC[C@H]1c1cccnc1`: the result in experiment [1], in experiment [2], in experiment [3], in experiment [4], in experiment [5] and in experiment [6] was inactive. Further, the result in experiment [7], in [8], in experiment [9], in experiment [10], in experiment [11] and in experiment [12] was inactive. For the same compound, the outcome in experiment [13] is “inactive”; in the experiment with CD38, CD38 (gene 952), “inactive”; with CD40, CD40 (gene 958) it was “inactive”; in the experiment with CD69, CD69 (gene 969), “inactive”; in experiment [14], “inactive”; in experiment [15] it was “inactive”.
`O=c1c(-c2ccc(O)cc2)coc2cc(O)cc(O)c12`: the result in experiment [1] and in experiment [3] was inactive. The AC50 was 20 µM (active) in experiment [2]; 31.7 µM (active) in experiment [4]; 20 µM (active) in [5]; 12 µM (active) in [6]; 16 µM (active) in [7]; 17.9 µM (active) in experiment [8]. Also, the AC50 is 10 µM (active) in experiment [9]; 14.8 µM (active) in experiment [10]; 13.2 µM (active) in [11]; 15.8 µM (active) in [12]; 13.9 µM (active) in experiment [13]; 25.6 µM (active) with CD40, CD40 (gene 958). Besides, the AC50 with CD69, CD69 (gene 969) is 20 µM (active); in [14], 18.7 µM (active); in experiment [15] it was 24.9 µM (active).
